Reference: article PMC13494018

B1: design_391_ca6baf5d-2451-47ba-bffc-fc886679966a_707_dldesign_0_cycle1_af2pred (protein)
chain: AEEEERERRAEEVRRWAEERAAQARALAAQDPQAGLALALEAMEELRELRERDPAVAEAAREGEQLMAEIAAQAAKAATA
B2: design_391_ca6baf5d-2451-47ba-bffc-fc886679966a_968_dldesign_0_cycle1_af2pred (protein)
chain: AAAQQQLRDQARKLLEQAAKRAKEAGNEEAAKEAKEAAKLLKEGGSLGEAAVEASRAHAAAVRFGDEETAALAQAALKLLSQAA
B3: design_391_ca6baf5d-2451-47ba-bffc-fc886679966a_1760_dldesign_0_cycle1_af2pred (protein)
chain: KEETQRVMVEATRVINRVAALVIAHPELTEAAALIQQALALLEQAKELLEAGEEEKALELAKQALELAKKALEIAESAL
B4: design_391_ca6baf5d-2451-47ba-bffc-fc886679966a_1034_dldesign_0_cycle1_af2pred (protein)
chain: ADAAAQALSQAFELAAQALTKTGSDEANAALQAVTRAMADPAKLPEAIAAAKKAAAAYPEVKALMDQAIKELEKAAELAKAA
B5: design_391_ca6baf5d-2451-47ba-bffc-fc886679966a_1141_dldesign_0_cycle1_af2pred (protein)
chain: APAAATARAVGKRAQAAAKKLAKAGTKEVAKEAKKLAEKAKELEKEAIANAADTAVSGAKILEILKLLDEANKLLKKY
B6: design_391_ca6baf5d-2451-47ba-bffc-fc886679966a_1313_dldesign_0_cycle1_af2pred (protein)
chain: MEEARRRAEELLRRVRELAARAAKAAAAGDVAEAQRLLAEALEALAELSRLGREVGPEGRELVREGNRAVAAAARAALAAARAA
B7: design_486_d4f32670-1303-4d79-8413-1b14cb3eff50_66_dldesign_0_cycle1_af2pred (protein)
chain: AEAEAAAEAAAAAARAAAAAGDFATAVAITTTFAAANPALAWRVANAALAAFSQAARDPATAAAANAAMAAVVDTLRALSS
B8: design_486_d4f32670-1303-4d79-8413-1b14cb3eff50_34_dldesign_0_cycle1_af2pred (protein)
chain: AAEKAIKVLEEAKKEAAKDPGDGKAAIEAIEKAIEAVKANPNNAGIGQAMVILAEAAAKASPKTRAVLSKAIAELSQVAI
B9: design_391_ca6baf5d-2451-47ba-bffc-fc886679966a_1360_dldesign_0_cycle1_af2pred (protein)
chain: DYTERAKAALKSAIENMAKAAIEAAKEDAEKGKEKLKQLKELSEQMIAIAASLDPALAKEIKAYAEEQIKKVEEAIKKAK
B10: design_391_ca6baf5d-2451-47ba-bffc-fc886679966a_1527_dldesign_0_cycle1_af2pred (protein)
chain: AEERAEEVRRRAEELRARALALIAEDPGAGMAYAVEAARELSEYGRAHPEVAEAAGEAANDVLSAASRAAMAVYAA
B11: design_391_ca6baf5d-2451-47ba-bffc-fc886679966a_1193_dldesign_0_cycle1_af2pred (protein)
chain: AAARQAALLAQAEALRAQAVALADGTAEEQQALLQQIVDLAQAHPDMSPETWAALNAALAAASSAYIRAARA
B12: design_391_ca6baf5d-2451-47ba-bffc-fc886679966a_1188_dldesign_0_cycle1_af2pred (protein)
chain: AAAEEIAARNGEALARQAAAASPEDAAAIAENALQMARASPLFAPAARKAVEAAAETIAKEDPERGEALLREGLAAVEAIEA
B13: design_391_ca6baf5d-2451-47ba-bffc-fc886679966a_2108_dldesign_0_cycle1_af2pred (protein)
chain: TAAAALAAAKAALATAKAAGLPARYLEMAEAALAVATSAAASGDPAHQKAALAFSSAVLAAIEAEAAKRA
B14: design_391_ca6baf5d-2451-47ba-bffc-fc886679966a_2349_dldesign_0_cycle1_af2pred (protein)
chain: NQAKLAEVFARAQEVIKRREEVRKRAEELSEEKREKVLKLLEESTKYLQEAFRAIAKGDAENAKKYVDKAEKLVEEAEKA
B15: design_391_ca6baf5d-2451-47ba-bffc-fc886679966a_2338_dldesign_0_cycle1_af2pred (protein)
chain: AEAAKQAALNTAGILAATVGAEAAAAAGLEAITVYGASIGDVLKATTTIASATSPQARANATRAVALISRALIAS
B16: design_391_ca6baf5d-2451-47ba-bffc-fc886679966a_2026_dldesign_0_cycle1_af2pred (protein)
chain: AAKEALEKAKEKAEEIKAIADDVAKKAAAGTITPEEVAAALAKAIELAKEASEYLKEVPEAEAEEIAREVNAAMAKLNKAAVKALA
B17: design_391_ca6baf5d-2451-47ba-bffc-fc886679966a_1601_dldesign_0_cycle1_af2pred (protein)
chain: STLQELVDAAKEALAAAGELYRLDPERGEALRKQVWALLIAGLRDPATAAADKAKIEALKAEAEALVAELK
B18: design_486_d4f32670-1303-4d79-8413-1b14cb3eff50_103_dldesign_0_cycle1_af2pred (protein)
chain: AEAEEFAEKAKEKAKEAVKVYAKDPEAGAAKLNALQAEAARKAIADPRYNPALAAVVEEALKANEVAKAA
B19: design_391_ca6baf5d-2451-47ba-bffc-fc886679966a_926_dldesign_0_cycle1_af2pred (protein)
chain: AEAAAQKALATAMAKALKKRGEELLKEAKTASAEEAKKLLDNFVKLGEVLAAGAPPEVGAEVKAATEKYSAEMQAVIDAKAA
B20: design_391_ca6baf5d-2451-47ba-bffc-fc886679966a_1483_dldesign_0_cycle1_af2pred (protein)
chain: SEAAAKEKKAIEAIKKAAADAEAMLQSLIAAGMPAANARAVVTTMTTAARTAAKEAGTEAAKKAAKEAIAKIEAAGKAAEAQLAAQAA
B21: design_391_ca6baf5d-2451-47ba-bffc-fc886679966a_294_dldesign_0_cycle1_af2pred (protein)
chain: AAEEAAEKAVEEAEKALEKAKAHLAKYPDSLAAKAAVALAKTMLAAAKEVAEEGNLEELERTLESVRKATEEMDKLLAADEAAAA
B22: design_391_ca6baf5d-2451-47ba-bffc-fc886679966a_1909_dldesign_0_cycle1_af2pred (protein)
chain: VGLAKAAELAVESAKQAVEQAEALAKAGKDPKQALALTDQAKLAADTAKAIAKQVEKEDPEKGKKLKEEAEKVKKKAEEVEKKIK
B23: design_391_ca6baf5d-2451-47ba-bffc-fc886679966a_1932_dldesign_0_cycle1_af2pred (protein)
chain: AQANAELTLRTLEAAGRAALALARASDAETAARILDAFRKTSAVLIESGAAAGPEAAKKVKELADKYLAELEAIVAAKAAEAA
B24: design_486_d4f32670-1303-4d79-8413-1b14cb3eff50_135_dldesign_0_cycle1_af2pred (protein)
chain: EREEEVERRREEVVRAAELVAAIARAVGDEETARLAEEAKRLAEEGGEEGVERARELVREAMVRIAKRLAEKS
B25: design_391_ca6baf5d-2451-47ba-bffc-fc886679966a_1789_dldesign_0_cycle1_af2pred (protein)
chain: DALAQAIAQIKEMGDIALALAQDALANPAIAAGAIRAAQSLVKHMLALGKAAGPEAAAVAEKEAAKVNAAIAQAKAA
B26: design_391_ca6baf5d-2451-47ba-bffc-fc886679966a_1195_dldesign_0_cycle1_af2pred (protein)
chain: SLYDEALKYAMQAANLGYEADPELAKKLRQAAIALAQGKIDEAIALLKEAKELAKKYPEKEPEIKELIDKAIELANKIK
B27: design_391_ca6baf5d-2451-47ba-bffc-fc886679966a_1764_dldesign_0_cycle1_af2pred (protein)
chain: DPLEEALKEFEEALKLARELAEAVAALNPEEGERAREAIKEAEKRAKEALKLSPEEAAKAIREIRNELMRRVMREGARALAAA
B28: design_391_ca6baf5d-2451-47ba-bffc-fc886679966a_2255_dldesign_0_cycle1_af2pred (protein)
chain: DPLLAAARAVAAAALAAVRDGAARGAEAAEQALTFALNLLAAQARRAERELAGDPALRARVLAILDAARAEVRALGEALIAAAR
B29: design_486_d4f32670-1303-4d79-8413-1b14cb3eff50_4_dldesign_0_cycle1_af2pred (protein)
chain: REEKVEEARRLAQRALNAASKAVVGITSGSLSPEEIQALIDEATEALERAKELAPYATPAVREAIELAEALLQQAKEL
B30: design_391_ca6baf5d-2451-47ba-bffc-fc886679966a_2408_dldesign_0_cycle1_af2pred (protein)
chain: SAAAVAAALAAAEASVKTAERFAEEAEKAVDDPERATRLGESARQNIEVALALADDAAATDPAAAPKAAEIKKRAEEVRKRIEEVLKK
B31: design_391_ca6baf5d-2451-47ba-bffc-fc886679966a_2271_dldesign_0_cycle1_af2pred (protein)
chain: AAAEKEKEAEAKELFEKARKLAAEAAKLAVKAVGLSEEAYQLANEALQYAIEALEIVSAGEDLEKAKELLEKAQEKLKKATELVKKL
B32: design_391_ca6baf5d-2451-47ba-bffc-fc886679966a_2389_dldesign_0_cycle1_af2pred (protein)
chain: GKEEEAKEAVERARELAKKMIEEAEKAAKEDLGKAIEVLKKGNEELLELAEEAEELDPEAGEEIRELATQAISEAVKKMVAIQLAK
B33: design_486_d4f32670-1303-4d79-8413-1b14cb3eff50_194_dldesign_0_cycle1_af2pred (protein)
chain: GVEEAYDVAKALAEQAIKANAADPEAKKKAEEALKKAEEAYKNAPKIDPAEAAYKIMKEAAKAAKQYLAAVAK
B34: design_391_ca6baf5d-2451-47ba-bffc-fc886679966a_1281_dldesign_0_cycle1_af2pred (protein)
chain: AAQEVQERAREVAARAEALAAAAAADPAAARLARSAAHFARLAAELAPTDLPLAQQALEVAESLLAEAEALLAARRA
B35: design_391_ca6baf5d-2451-47ba-bffc-fc886679966a_888_dldesign_0_cycle1_af2pred (protein)
chain: AAAAAAAAAAAAAAAAALARAEELAAAASPEVRALIEAHGIAGRIMFMYTLGARAAAADPARGAELLADARALLAAAQAASRAA
B36: design_391_ca6baf5d-2451-47ba-bffc-fc886679966a_1257_dldesign_0_cycle1_af2pred (protein)
chain: SAAAAAAARAAKAAADAEQLKALGDAAIAQLAADPSMAPQARAVAAMARAAAEGYAADPATAAAAEAARATAERVAAAAAAAA
B37: design_391_ca6baf5d-2451-47ba-bffc-fc886679966a_866_dldesign_0_cycle1_af2pred (protein)
chain: SMEEEKKKEAEKKAQSYLKSVEVWATATISAIAQGVVGAQMLANLKKKSEEAIKKLKELGTEEGKKAAEKVKAYLAKAEAAA
B38: design_486_d4f32670-1303-4d79-8413-1b14cb3eff50_30_dldesign_0_cycle1_af2pred (protein)
chain: AAAARAKAGVYTGEGFEKVREGERLRREGDPRAVEEYEEAAKLFEKAAEYYAQVNPGAAAGVAAMAKQVRERAEEYREEL

molecular target: CD276, Q5ZPR3
Sequence (Q5ZPR3 whole entry): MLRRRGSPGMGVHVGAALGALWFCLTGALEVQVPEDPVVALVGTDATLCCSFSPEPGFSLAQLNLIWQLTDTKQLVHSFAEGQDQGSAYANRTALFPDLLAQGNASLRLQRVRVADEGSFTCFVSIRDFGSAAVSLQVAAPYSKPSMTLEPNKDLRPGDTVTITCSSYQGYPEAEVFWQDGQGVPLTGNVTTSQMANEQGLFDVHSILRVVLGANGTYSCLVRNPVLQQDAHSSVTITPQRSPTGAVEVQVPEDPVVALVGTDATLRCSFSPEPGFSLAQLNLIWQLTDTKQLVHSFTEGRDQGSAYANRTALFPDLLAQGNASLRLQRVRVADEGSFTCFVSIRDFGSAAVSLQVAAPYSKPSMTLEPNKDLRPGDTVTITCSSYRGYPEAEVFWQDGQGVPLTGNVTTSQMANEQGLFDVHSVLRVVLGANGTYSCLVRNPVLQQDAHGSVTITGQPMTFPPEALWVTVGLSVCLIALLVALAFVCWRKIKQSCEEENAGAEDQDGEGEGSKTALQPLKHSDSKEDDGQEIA

Binding in a display sort, inactive:
B1 not found
B2 not found
B3 not found
B4 not found
B5 not found
B6 not found
B7 not found
B8 not found
B9 not found
B10 not found
B11 not found
B12 not found
B13 not found
B14 not found
B15 not found
B16 not found
B17 not found
B18 not found
B19 not found
B20 not found
B21 not found
B22 not found
B23 not found
B24 not found
B25 not found
B26 not found
B27 not found
B28 not found
B29 not found
B30 not found
B31 not found
B32 not found
B33 not found
B34 not found
B35 not found
B36 not found
B37 not found
B38 not found
